Shown is part of a subset that was picked to be rich in hits.
L3MBTL1 inh: qHTS Assay for the Inhibitors of L3MBTL1 | Lethal(3)malignant brain tumor-like protein 1 (Homo sapiens), Q9Y468 | AlphaScreen L3MBTL1–H3K9me1 peptide binding | Potency, µM (series often up to 57.1 µM), without a hit: at the top dose activity, negative = inhibition, most hits filed as inhibitors | actives 0.66% (n = 230,000); active = well fitted inhibition curve with a large enough effect; inconclusive = small, poorly fitted or top-dose-only effect; inactive = no such curve, though single readings can be large or run the other way; note: potency is the fitted concentration of half-maximal effect; nearly all actives have a fitted effect of over 60% in size
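Displacement of a biotinylated histone H3(1-15) peptide monomethylated at Lys9 (75 nM) from L3MBTL1 (50 nM) was measured by AlphaScreen after a 30 min room-temperature compound incubation; cefsulodin titration served as intraplate control.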
KDM4E inh: qHTS Assay for Inhibitors of Human Jumonji Domain Containing 2E (JMJD2E). Lysine-specific demethylase 4E (Homo sapiens), B2RXH2. JMJD2E catalytic domain, FDH-coupled NADH fluorescence (FDH is formaldehyde dehydrogenase). Potency, µM (doses to about 57.1 µM), for inactives: at the highest dose activity change, negative = inhibition, usual class: inhibitors. actives 1.6% (n = 230,000). AID 2147, 2009; active = well fitted inhibition curve with a large enough effect, not every such curve was filed as active; inconclusive = small, poorly fitted or top-dose-only effect, or another doubt; inactive = no such curve, though single readings can be large or run the other way;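 note: potency is the fitted concentration of half-maximal effect; 0% = wells with enzyme and -100% = buffer wells without enzyme; nearly all actives have a fitted effect of over 50% in size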
Target sequence (B2RXH2 1-337 limits assumed): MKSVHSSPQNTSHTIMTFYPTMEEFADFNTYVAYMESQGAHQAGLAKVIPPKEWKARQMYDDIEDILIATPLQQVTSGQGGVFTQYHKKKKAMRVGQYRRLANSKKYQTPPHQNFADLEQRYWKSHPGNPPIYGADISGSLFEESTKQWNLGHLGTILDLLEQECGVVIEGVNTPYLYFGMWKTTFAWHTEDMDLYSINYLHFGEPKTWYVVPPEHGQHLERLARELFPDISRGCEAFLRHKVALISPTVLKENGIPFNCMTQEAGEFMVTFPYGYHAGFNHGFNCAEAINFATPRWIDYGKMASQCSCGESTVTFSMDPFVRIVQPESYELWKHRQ
CtBP-E1A inh: qHTS Assay for Inhibitors of the CtBP/E1A Interaction; AID 651724, 2012; activity change, % (no concentration beside the values); AlphaScreen GST-E1A/His-CtBP binding, 1536-well; hits give low values; CtBP / adenovirus E1A interaction (AlphaScreen); actives 0.49% (n = 340,000)
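Homogeneous bead-based format: GST-tagged E1A captured on glutathione donor beads, His-tagged CtBP on nickel acceptor beads; compounds precede bead addition by 2 h at 37 °C.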
Six1-Eya2 blk: qHTS Assay for Inhibitors of the Six1/Eya2 Interaction; Homeobox protein SIX1 (Homo sapiens) + Protein phosphatase EYA2 (Homo sapiens), …; AlphaScreen GST-Six1/His-Eya2 binding, biochemical; hits give low values; activity change, % (test concentration not listed); actives 0.56% (n = 360,000)
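Homogeneous AlphaScreen proximity assay pairing GST-Six1 with His-tagged Eya2 (added as 5X mix: 250 nM and 500 nM) in 50 mM Tris pH 8.0, 300 mM NaCl, 1 mM TCEP. Glutathione donor and nickel acceptor beads; 1 h, 37 °C, dark.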
Active calls of the source: *; ? = inconclusive; . = no result shown; [ ] = another dose, or the depositor's remark. Cut-off read from the data, not from the text of the source, unless noted: active = activity change below about -65%; inconclusive = mostly about -30% to -63%; inactive = weaker than that. Unless noted, % is set by controls: 0 for no effect and ±100 for the full control effect.

SMILES	L3MBTL1 inh	KDM4E inh	CtBP-E1A inh	Six1-Eya2 blk
CCOC(=O)C1CCCN(S(=O)(=O)CCNC(=O)c2cccc(OC)c2)C1 (stereo not drawn)	-4%	.	1	2
COc1cccc(N/N=C/c2cccc(Br)c2O)c1	-9%	?	-7	-10
CN(C)c1ccc(CNC(=O)C2Cc3c(-c4ccccc4Oc4ccccc4)ccnc3O2)cc1 (stereo not drawn)	.	.	?	-66*
CC1=C(C#N)C(=O)N(C2CCS(=O)(=O)C2)C(=O)/C1=C\c1ccc(C)o1 (stereo not drawn)	14µM*	?	.	.
CN(Cc1cc([N+](=O)[O-])c2cccnc2c1O)C1CCCCC1	-1%	?	.	.
CN(C)c1ccc(N=Nc2nccs2)cc1	.	.	?	-83*
Cc1ccccc1OCC(=O)N/N=C/c1cccc2cccnc12	.	.	-13	-76*
O=C(CN1C(=O)S/C(=C\c2ccc(Cl)cc2)C1=O)NNC(=O)c1ccccc1O	-2%	18µM*	-23	-5
COc1ccc(/C=N/NC(=O)c2ccc(CN3C(=O)c4cccc5cccc3c45)cc2)cc1O	.	?	.	-1
O=C1CCC=C1C(O)c1ccccc1 (stereo not drawn)	.	7%	.	.
COc1cc(/C=C/[N+](=O)[O-])ccc1OC(=O)/C=C/c1ccc(F)cc1	1%	.	-90*	?
NC(=S)N/N=C/c1ccc(/C=N/NC(N)=S)cc1	2%	?	.	3
CC(=C/C(=O)O)/C=C/c1ccc(Cl)o1	10µM*	?	0	-27
O=C1C=CC(=O)c2c(O)c(CO)c(CO)c(O)c21	.	.	-2	-70*
CCOc1ccc(NC(=O)c2cc(F)c(F)cc2Cl)cc1OCC	27%	-3%	-97*	-6
O=C(NC1=NCCS1)C1CCN(S(=O)(=O)c2cc([N+](=O)[O-])ccc2Cl)CC1	-94%	.	6	-19
CCn1c(C)[n+](CC)c2ccc(S(=O)(=O)N(C)C)cc21	1%	?	0	6
CCOc1ccc(NC(=S)Nc2cccc3cnccc23)cc1	-5%	?	-12	-7
CC1CCc2nc3ccc(S(=O)(=O)N4CCC(C(=O)NCc5ccccc5Cl)CC4)cc3c(C(=O)O)c2C1 (stereo not drawn)	.	.	-66*	-73*
Cc1ccc(O)c(N=NC2=C(O)CC(C)(C)CC2=O)c1	28µM*	0.56µM*	-4	-90*
CCc1ccc(CNc2ccc(O)cc2)cc1	7.9µM*	2%	?	-27
CCCCCCNC(=O)N[C@H](C(=O)NCCC[C@H]1CN2C(=NC[C@H]2C)N1CCC(c1ccccc1)c1ccccc1)C(C)O (stereo partly drawn)	.	20µM*	.	.
CCN1CCN(C(c2ccc(C(F)(F)F)cc2)c2ccc3cccnc3c2O)CC1 (stereo not drawn)	.	.	-1	-86*
COc1ccc(OC)c(NC2=NC3(CCCC3)N=C(N)N2)c1	.	-4%	?	-68*
COc1cc2c(cc1OC)-c1cc3nc4ccccc4nc3n1C(C)(C)C2	.	4.5µM*	.	.
SMILES	L3MBTL1 inh	KDM4E inh	CtBP-E1A inh	Six1-Eya2 blk
CCCCC/C=C\C/C=C\C[C@H](O)/C=C/C=C\CCCC(=O)O	.	3%	.	.
O=C(O)C1(C(=O)O)CCC1	9%	.	1	7
COc1ccnc(CSC(N)=Nc2cccc(C(F)(F)F)c2)c1	?	?	-7	-67*
COc1cccc(/C=N/NC(=O)CNC(=O)c2ccco2)c1O	4%	14µM*	?	-84*
C/C(=N\OCC(=O)N/N=C/c1ccccc1)c1cccs1	.	1%	4	2
CC(=O)/C(=N\Nc1ccccc1)Sc1cccc2cccnc12	-4%	9%	?	-24
O=c1c(O[C@H]2O[C@@H](CO)[C@H](O)[C@@H](O)[C@@H]2O)c(-c2ccc(O)cc2)oc2cc(O)cc(O)c12	-13%	.	.	-7
COc1cccc(OC)c1C(=O)Nc1ccccc1N1CCCCC1	-1%	.	-5	1
Fc1ccc(Nc2ccc3ccccc3n2)c(F)c1	.	22µM*	.	5
c1ccc(-c2nnc(-c3ccccn3)s2)nc1	.	2.8µM*	0	-8
Cc1ccc(NC(=O)c2cc(-c3ccco3)nc3ccccc23)cc1S(=O)(=O)N1CCOCC1	-8%	16µM*	-1	-20
COc1cc2c(cc1OC)OC(C)(C)C=C2	.	-28%	.	.
Cc1cc(C)cc(NC2=C(N)C(=O)c3ccccc3C2=O)c1	.	.	?	-70*
Nc1ccc2c(c1Cl)C(=O)c1ccc(N)c(Cl)c1C2=O	?	-28%	.	-78*
COC(=O)c1ccc(C(/C=C/[C@@H](C)C(=O)NCc2ccccc2)NC(=O)OCc2ccccc2)cc1 (stereo partly drawn)	.	-1%	.	.
Cc1c(NC(=O)CCCCCN2C(=O)c3ccccc3C2=O)c(=O)n(-c2ccccc2)n1C	-2%	-10%	9	1
COCCNC(=O)/C(C#N)=C/c1c(N2CCN(C)CC2)nc2c(C)cccn2c1=O	.	.	-76*	-2
Cc1cc(Oc2ccc(Cl)cc2)nc(-c2ccccn2)n1	-17%	-3%	2	4
O=c1[nH]c2ccccc2nc1/C=C/c1ccc(O)cc1	10%	16µM*	1	10
COc1cc2nc(CN(C)Cc3nc4ccccc4c(=O)[nH]3)[nH]c(=O)c2cc1OC	.	?	-66*	-66*
Cc1ccc(NC2=CC(=O)C(=O)c3ccccc32)cc1	?	14µM*	?	-20
CCC#CCOCC(=S)Nc1ccccc1	.	1%	.	.
CCCCN(CC)C(=O)Cn1nc(Cc2ccncc2)c2ccccc2c1=O	.	.	4	1
c1ccc(C2NCCn3cccc32)cc1 (stereo not drawn)	-6%	?	-2	-5
O=C1C=C(c2ccc3cc[nH]c3c2)C[C@@H](c2ccc3c(c2)OCO3)C1	32µM*	.	?	-12
SMILES	L3MBTL1 inh	KDM4E inh	CtBP-E1A inh	Six1-Eya2 blk
O=C(Oc1c(CN2CCOCC2)cc(Cl)c2cccnc12)c1ccccc1	.	-20%	-78*	?
C=C(C)C(O)/C=C/c1ccc(C(F)(F)F)cc1 (stereo not drawn)	.	-4%	.	.
O=C(CNC(=O)C1COc2ccccc2O1)N/N=C\c1ccccc1Cl (stereo not drawn)	.	.	5	6
Cc1cc(=O)c2c(O)c(O)ccc2o1	18µM*	?	1	3
Cc1nc2cc(-c3ccsc3-n3c(C)ccc3C)[nH]n2c(=O)c1Cl	.	?	?	-78*
C=CCOC(=O)NC(CC(=Nc1ccc(OC)cc1)C(=O)OC)c1ccccc1 (stereo not drawn)	.	8%	.	.
COc1ccc([C@H]2C[C@H](O)[C@@H](n3cc(-c4ccc(F)cc4)nn3)CN2C(=O)c2cccs2)cc1	.	.	4	-10
CC(C)N1CCC(C)(C(=O)Nc2cccc3c2CCCC3)C1 (stereo not drawn)	.	.	1	2
COc1sc(SC)cc1/C=N/NC(=O)c1ccncc1	.	.	-10	-6
COCC(=O)N(C)c1nnc(-c2ccccn2)s1	5%	33%	-1	-6

Source: PubChem
